The supplement of paper PMC12067093, “Discovery and optimisation of a covalent ligand for TRIM25 and its application to targeted protein ubiquitination” (Chemical Science, 2025)
Of roughly 21,000 targets only a part is listed; those with the largest changes were picked by preference.

Compound: Cc1cc(ccc1-c1ccccc1)C(=O)N1CCCN(CC1)C(=O)CCl [compound 10]
Assay: probe-labelled cysteine peptide fold change vs DMSO (competition) (log2 fold change); higher = less target engagement (more negative = stronger competition)
Settings: THP-1, incubation time: 4 h
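Further: competitive profiling in live THP-1 cells: cysteine peptides tagged with an iodoacetamide desthiobiotin (IA-DTB) probe, intensity after compound treatment relative to DMSO-treated cells.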

Sequence of UniProt Q9ULF5 (Q9ULF5 whole entry): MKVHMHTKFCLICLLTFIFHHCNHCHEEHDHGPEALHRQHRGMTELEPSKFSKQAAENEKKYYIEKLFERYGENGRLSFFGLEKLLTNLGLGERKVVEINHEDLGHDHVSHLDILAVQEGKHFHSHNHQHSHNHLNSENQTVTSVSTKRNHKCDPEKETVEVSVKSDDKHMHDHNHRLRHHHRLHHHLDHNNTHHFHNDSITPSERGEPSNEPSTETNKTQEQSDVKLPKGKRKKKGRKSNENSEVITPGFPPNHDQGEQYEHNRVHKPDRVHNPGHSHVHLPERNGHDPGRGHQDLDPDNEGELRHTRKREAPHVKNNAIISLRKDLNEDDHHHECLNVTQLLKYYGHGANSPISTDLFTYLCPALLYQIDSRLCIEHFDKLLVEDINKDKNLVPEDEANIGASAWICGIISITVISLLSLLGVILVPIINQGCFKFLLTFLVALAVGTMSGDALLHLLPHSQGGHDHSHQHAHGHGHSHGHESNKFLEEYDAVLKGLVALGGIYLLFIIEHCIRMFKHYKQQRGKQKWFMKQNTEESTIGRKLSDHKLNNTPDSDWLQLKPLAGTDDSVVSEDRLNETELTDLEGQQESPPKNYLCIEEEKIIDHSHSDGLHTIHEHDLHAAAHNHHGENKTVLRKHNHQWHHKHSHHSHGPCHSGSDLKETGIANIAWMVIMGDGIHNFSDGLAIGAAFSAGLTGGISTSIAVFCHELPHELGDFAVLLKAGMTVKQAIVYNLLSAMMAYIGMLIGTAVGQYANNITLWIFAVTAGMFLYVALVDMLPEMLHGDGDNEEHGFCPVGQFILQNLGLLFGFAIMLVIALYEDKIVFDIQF
Sequence of UniProt Q01826 (Q01826 whole entry, looked up): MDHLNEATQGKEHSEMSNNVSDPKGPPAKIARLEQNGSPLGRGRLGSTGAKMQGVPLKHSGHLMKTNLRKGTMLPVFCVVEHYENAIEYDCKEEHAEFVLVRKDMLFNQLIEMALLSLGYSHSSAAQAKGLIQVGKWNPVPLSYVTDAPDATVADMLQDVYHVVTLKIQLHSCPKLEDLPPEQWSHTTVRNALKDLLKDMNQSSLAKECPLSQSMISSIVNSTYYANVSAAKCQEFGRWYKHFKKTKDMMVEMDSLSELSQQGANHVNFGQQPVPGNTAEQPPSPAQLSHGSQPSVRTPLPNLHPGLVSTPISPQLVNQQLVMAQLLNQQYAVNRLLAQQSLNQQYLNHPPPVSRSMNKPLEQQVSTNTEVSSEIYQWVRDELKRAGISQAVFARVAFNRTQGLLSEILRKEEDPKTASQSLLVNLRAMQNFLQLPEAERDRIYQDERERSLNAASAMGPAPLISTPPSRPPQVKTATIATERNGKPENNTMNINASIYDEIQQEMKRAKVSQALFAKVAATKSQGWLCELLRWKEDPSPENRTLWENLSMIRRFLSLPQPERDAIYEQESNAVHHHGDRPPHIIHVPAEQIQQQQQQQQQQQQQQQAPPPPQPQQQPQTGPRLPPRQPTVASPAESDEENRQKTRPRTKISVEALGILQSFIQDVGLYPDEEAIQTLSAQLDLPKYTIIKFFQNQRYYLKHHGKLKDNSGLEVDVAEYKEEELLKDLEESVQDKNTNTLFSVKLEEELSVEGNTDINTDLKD
Sequence of UniProt Q14151 (Q14151 whole entry, looked up): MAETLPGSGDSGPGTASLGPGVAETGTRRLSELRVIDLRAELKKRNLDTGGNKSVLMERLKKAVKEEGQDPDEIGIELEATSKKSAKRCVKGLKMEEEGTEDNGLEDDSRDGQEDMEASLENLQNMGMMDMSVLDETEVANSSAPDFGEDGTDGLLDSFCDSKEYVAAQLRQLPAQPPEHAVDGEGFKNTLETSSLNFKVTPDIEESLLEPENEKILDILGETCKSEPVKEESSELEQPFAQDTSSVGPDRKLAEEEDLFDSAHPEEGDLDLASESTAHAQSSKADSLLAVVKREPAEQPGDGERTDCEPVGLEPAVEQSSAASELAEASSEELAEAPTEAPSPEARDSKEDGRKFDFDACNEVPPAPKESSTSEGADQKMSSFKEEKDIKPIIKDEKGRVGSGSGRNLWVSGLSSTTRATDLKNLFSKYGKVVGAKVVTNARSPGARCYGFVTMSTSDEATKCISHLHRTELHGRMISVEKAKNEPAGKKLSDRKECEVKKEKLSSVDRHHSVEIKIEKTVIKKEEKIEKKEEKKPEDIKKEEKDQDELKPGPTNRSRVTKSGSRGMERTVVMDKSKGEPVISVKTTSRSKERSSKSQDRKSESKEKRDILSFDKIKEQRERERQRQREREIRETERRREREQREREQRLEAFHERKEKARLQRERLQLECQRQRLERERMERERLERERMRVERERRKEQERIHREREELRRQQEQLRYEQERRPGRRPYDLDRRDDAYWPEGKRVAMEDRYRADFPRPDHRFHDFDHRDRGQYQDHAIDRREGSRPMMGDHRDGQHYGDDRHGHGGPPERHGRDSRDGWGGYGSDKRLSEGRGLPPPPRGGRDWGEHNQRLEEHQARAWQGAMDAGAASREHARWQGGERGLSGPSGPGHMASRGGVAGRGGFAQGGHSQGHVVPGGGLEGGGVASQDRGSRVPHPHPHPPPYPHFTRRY
Sequence of UniProt Q9H2G2 (Q9H2G2 whole entry, looked up): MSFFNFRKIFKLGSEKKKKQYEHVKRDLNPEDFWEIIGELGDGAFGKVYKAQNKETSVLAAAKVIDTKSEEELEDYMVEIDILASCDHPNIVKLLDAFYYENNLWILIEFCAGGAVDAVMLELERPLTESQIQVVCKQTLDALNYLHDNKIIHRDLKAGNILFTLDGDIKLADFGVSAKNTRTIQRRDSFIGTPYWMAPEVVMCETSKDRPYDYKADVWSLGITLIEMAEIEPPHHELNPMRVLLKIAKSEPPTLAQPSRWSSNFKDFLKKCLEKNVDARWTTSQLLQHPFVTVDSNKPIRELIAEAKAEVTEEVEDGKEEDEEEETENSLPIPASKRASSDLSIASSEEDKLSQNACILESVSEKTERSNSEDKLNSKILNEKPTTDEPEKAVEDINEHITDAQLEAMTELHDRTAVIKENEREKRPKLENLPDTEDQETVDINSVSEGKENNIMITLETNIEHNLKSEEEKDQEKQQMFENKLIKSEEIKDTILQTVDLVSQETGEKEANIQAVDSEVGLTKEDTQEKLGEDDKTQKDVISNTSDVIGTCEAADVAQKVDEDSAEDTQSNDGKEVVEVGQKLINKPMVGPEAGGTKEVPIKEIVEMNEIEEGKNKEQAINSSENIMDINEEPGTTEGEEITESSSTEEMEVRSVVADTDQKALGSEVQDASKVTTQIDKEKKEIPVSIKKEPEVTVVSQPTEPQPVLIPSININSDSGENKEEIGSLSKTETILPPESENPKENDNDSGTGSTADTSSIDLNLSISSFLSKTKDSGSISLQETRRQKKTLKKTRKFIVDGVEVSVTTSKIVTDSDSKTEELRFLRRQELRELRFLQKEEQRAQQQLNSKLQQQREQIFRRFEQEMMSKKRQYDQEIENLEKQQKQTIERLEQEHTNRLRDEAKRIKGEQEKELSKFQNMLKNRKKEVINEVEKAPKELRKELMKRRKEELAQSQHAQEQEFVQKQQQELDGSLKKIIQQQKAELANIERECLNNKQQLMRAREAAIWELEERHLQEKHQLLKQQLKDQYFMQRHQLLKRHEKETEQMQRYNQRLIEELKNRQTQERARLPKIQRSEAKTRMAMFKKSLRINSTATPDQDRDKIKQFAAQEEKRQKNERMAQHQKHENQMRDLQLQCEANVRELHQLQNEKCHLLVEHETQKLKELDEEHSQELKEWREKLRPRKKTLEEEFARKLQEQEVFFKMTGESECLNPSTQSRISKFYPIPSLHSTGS
Sequence of UniProt P13489 (P13489 whole entry, looked up): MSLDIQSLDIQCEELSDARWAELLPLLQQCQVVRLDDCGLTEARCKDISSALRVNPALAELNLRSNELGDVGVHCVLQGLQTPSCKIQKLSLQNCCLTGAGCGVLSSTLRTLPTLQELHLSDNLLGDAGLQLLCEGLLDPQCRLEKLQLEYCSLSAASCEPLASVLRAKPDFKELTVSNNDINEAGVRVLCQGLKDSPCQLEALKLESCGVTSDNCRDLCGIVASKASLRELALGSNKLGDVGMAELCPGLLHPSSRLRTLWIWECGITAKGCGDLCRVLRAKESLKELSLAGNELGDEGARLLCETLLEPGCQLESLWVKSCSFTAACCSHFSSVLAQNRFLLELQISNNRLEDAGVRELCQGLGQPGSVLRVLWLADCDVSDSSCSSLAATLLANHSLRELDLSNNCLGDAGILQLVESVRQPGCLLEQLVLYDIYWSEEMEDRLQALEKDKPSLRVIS
Sequence of UniProt Q8IZD6 (Q8IZD6 whole entry): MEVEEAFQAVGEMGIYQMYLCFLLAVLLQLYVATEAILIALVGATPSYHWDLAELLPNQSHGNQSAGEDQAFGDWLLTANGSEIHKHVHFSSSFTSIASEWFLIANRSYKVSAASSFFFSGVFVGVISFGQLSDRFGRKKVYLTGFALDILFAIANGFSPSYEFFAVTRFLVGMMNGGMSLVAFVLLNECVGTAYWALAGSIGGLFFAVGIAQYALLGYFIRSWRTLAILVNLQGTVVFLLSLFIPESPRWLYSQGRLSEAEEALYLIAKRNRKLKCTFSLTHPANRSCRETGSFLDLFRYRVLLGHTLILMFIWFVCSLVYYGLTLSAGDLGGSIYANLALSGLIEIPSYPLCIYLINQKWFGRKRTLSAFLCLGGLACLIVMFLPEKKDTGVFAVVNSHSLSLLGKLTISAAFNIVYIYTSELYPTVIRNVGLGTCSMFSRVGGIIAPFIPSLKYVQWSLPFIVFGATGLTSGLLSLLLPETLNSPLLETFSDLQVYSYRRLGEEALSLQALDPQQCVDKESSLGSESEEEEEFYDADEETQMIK
Sequence of UniProt Q9BUL9 (Q9BUL9 whole entry, looked up): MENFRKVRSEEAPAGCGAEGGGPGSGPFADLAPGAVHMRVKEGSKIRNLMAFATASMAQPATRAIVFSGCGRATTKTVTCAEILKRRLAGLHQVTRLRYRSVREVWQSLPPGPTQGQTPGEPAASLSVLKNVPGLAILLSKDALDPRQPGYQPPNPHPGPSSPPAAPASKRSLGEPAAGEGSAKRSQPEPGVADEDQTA

Target	probe-labelled cysteine peptide fold change (10 µM)	probe-labelled cysteine peptide fold change (50 µM)
SMCHD1_A6NHR9_444_YHPFLYDRETYPDDPCFPSK (UniProt A6NHR9)	-0.159	-0.206
SIN3B_O75182_1138_TLCETVHVHGLPVTR (UniProt O75182)	-0.165	0.0678
RNH1_P13489_30_WAELLPLLQQCQVVR (UniProt P13489)	0.0863	0.0624
SLC25A5_P05141_257_KGTDIMYTGTLDCWR (UniProt P05141)	-0.111	-0.203
SEMA4D_Q92854_370_PRPGACIDSEAR (UniProt Q92854)	-0.224	-1.22
RTN3_O95197-3_42_SCSSSCAVHDLIFWR (UniProt O95197)	-2.02	-1.97
SEC63_Q9UGP8_295_KNEPPLTCPYSLK (UniProt Q9UGP8)	-0.404	-1.57
RPS8_P62241_182_LLACIASRPGQCGR (UniProt P62241)	-0.207	-0.296
SMNDC1_O75940_214_VGVGTCGIADKPMTQYQDTSK (UniProt O75940)	0.155	-0.732
RPP25_Q9BUL9_70_AIVFSGCGR (UniProt Q9BUL9)	0.319	-0.143
SAP30_O75446_184_AQLVEIVGCHFR (UniProt O75446)	0.0105	-0.181
RPS6_P62753_83_GHSCYRPR (UniProt P62753)	-0.077	0.137
RPL11_P62913_21+25_KLCLNICVGESGDR (UniProt P62913)	-0.0801	-0.334
RNF214_Q8ND24_696_FWAQTNTNDTCPFCPTLK (UniProt Q8ND24)	0.35	1.12
SAFB2_Q14151_672_ERLQLECQR (UniProt Q14151)	-0.167	-0.742
SEC63_Q9UGP8_295_NEPPLTCPYSLK (UniProt Q9UGP8)	-0.343	-1.34

Target	probe-labelled cysteine peptide fold change (10 µM)	probe-labelled cysteine peptide fold change (50 µM)
SAE1_Q9UBE0_295_YCFSEMAPVCAVVGGILAQEIVK (UniProt Q9UBE0)	-0.252	0.0287
SLC39A10_Q9ULF5_598_NYLCIEEEK (UniProt Q9ULF5)	-0.213	-0.202
RPL7A_P62424_182_MGVPYCIIK (UniProt P62424)	0.17	-0.0867
RPL11_P62913_150_TGCIGAK (UniProt P62913)	-0.0968	-0.152
SATB1_Q01826_173_IQLHSCPK (UniProt Q01826)	-0.0552	-0.188
RNF14_Q9UBS8_350_LTYHGVSPCK (UniProt Q9UBS8)	-0.0421	-0.206
SLC25A5_P05141_257_GTDIMYTGTLDCWRK (UniProt P05141)	-0.0476	-0.127
SLC22A15_Q8IZD6_438_NVGLGTCSMFSR (UniProt Q8IZD6)	0.0942	-0.0742
SLK_Q9H2G2_1138_DLQLQCEANVR (UniProt Q9H2G2)	0.0336	0.0461
RPS6KA3_P51812_436_EDIGVGSYSVCK<|>RPS6KA2_Q15349_429_EDIGVGSYSVCK (UniProt Q15349+P51812)	-0.569	-1.64
SCAF11_Q99590_506_KLENTGIEANVLCLESEISENILEK (UniProt Q99590)	-0.478	0.011
SLPI_P03973_51+57_YKKPECQSDWQCPGK (UniProt P03973)	-0.847	-1.07
SLC25A28_Q96A46_49_GAGGGEAGACRPPVR (UniProt Q96A46)	-0.368	-0.406
SLITRK4_Q8IW52_661_HEGLGNPDCGSMQLQLR (UniProt Q8IW52)	-0.281	-0.498
RPLP0_P05388_27_CFIVGADNVGSK (UniProt P05388)	0.0238	0.0907
SAP30BP_Q9UHR5_127_CSNHLQDK (UniProt Q9UHR5)	-0.0884	-0.31
